The text below walks through data of PubChem BioAssay AID2284326 (EPA ToxCast).

Molecules are shown by their SMILES. Results filed as inconclusive are left out. Calls of active or inactive are those of the source. How the source made its calls: active means hit-call score of the fitted dose curve at least 0.9, where 1 is the maximum; inconclusive means response in the unintended direction; inactive means score below 0.9.

For this experiment, the system named is TPO (gene 7173). Nature of the experiment: CCTE_GLTED_hTPO: CCTE's human Thyroperoxidase (hTPO) Inhibition Assay, Great Lakes Toxicology and Ecology Division (GLTED) Lab. The protocol: CCTE_GLTED_hTPO is a cell-free, single-readout assay designed to test the inhibitory activity of chemicals toward human thyroperoxidase (TPO) protein. Uninhibited enzyme converts Amplex UltraRed to a fluorescent product. Measurements were taken 0.5 hour after chemical dosing in a 96-well plate. CCTE_GLTED_hTPO is the assay component measured from the CCTE_GLTED_hTPO assay. It is designed to make measurements of enzyme activity, a form of enzyme reporter, as detected with […] by Fluorescence technology.Data from the assay component CCTE_GLTED_hTPO was analyzed at the assay endpoint CCTE_GLTED_hTPO in the positive analysis fitting direction relative to DMSO as the negative control and baseline of activity. Using a type of enzyme reporter (the Amplex UltraRed assay), loss-of-signal activity can be used to understand decreased peroxidase activity in the presence of excess […]. To generalize the intended target to other relatable targets, this assay endpoint is annotated to the 'oxidoreductase' intended target family, where the subfamily is 'peroxidase'.
[…]
Consider `O=C(O)C(F)(OC(F)(F)C(F)(OC(F)(F)C(F)(OC(F)(F)C(F)(F)C(F)(F)F)C(F)(F)F)C(F)(F)F)C(F)(F)F` (centres undefined), for which the AC50 (as a rule, the concentration at which the activity in the assay is half-maximal) is 0.0612 µM (active).

For the compound `O=C(Cl)C(F)(F)C(F)(F)C(F)(F)C(F)(F)C(F)(F)C(F)(F)F`, the AC50 was 48.3 µM (active).

On to `FC(F)(F)C(F)(F)C(F)(F)C(F)(F)C(F)(F)C(F)(F)CCS`, for which the outcome was inactive.

In the case of `CN(C(=O)C(F)(F)C(F)(F)C(F)(F)F)[Si](C)(C)C`, the AC50 is 59.5 µM (active).

Take `FC(F)(F)C(F)(F)C(F)(F)C(F)(F)C(F)(F)C(F)(F)C(F)(F)C(F)(F)CCS`: the AC50 is 50 µM (active).

Consider `Cn1cc[nH]c1=S`, for which the AC50 was 0.127 µM (active).

With `O=C(O)C(F)(F)C(F)(F)C(F)(F)C(F)(F)C(F)(F)C(F)(F)C(F)(F)C(F)(F)Cl`, the AC50 was 278 µM (active).

With `O=S(=O)(Cl)C(F)(F)C(F)(F)C(F)(F)C(F)(F)C(F)(F)C(F)(F)C(F)(F)C(F)(F)F`, the AC50 was 276 µM (active).

Turning to `FC(F)=C(F)C(F)(F)C(F)(F)C(F)(F)C(F)(F)C(F)(F)C(F)(F)F`, the AC50 was 30.9 µM (active).

Take `O=C(O)C(F)(OC(F)(F)C(F)(OC(F)(F)C(F)(F)C(F)(F)F)C(F)(F)F)C(F)(F)F` (centres undefined): the AC50 was 13.1 µM (active).

With `O=S(=O)(OCC(F)(F)F)C(F)(F)C(F)(F)C(F)(F)C(F)(F)F`, the concentration at half-maximal activity (AC50) is 42.2 µM (active).

As to `O=C(Cl)C(F)(F)C(F)(F)C(F)(F)C(=O)Cl`, the AC50 is 150 µM (active).

As for `O=C(Cl)C(F)(F)C(F)(F)C(F)(F)C(F)(F)C(F)(F)C(F)(F)C(F)(F)C(F)(F)F`, the compound was classed as inactive.

In the case of `O=C(O)C(F)(F)C(F)(F)C(F)(F)C(F)(F)C(F)(F)C(F)(F)C(F)(F)C(F)(F)C(F)(F)C(F)F`, the outcome was inactive.
